PubChem BioAssay (NCI)
This is part of a sample that, as a whole, favours compounds with a hit. Of some 83,000 tested, about 20% had one in any assay.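 A percent growth of 40 corresponds to 60% growth inhibition; 0 means no net growth; -100 means all cells died. Active threshold: below 10.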 The source made the active and inactive calls.

Tests used:
Experiment in all cases: NCI-60 one-dose screen, 48 h (100 = growth as untreated, 0 = no growth, -100 = all killed)
Conditions in all cases: 10 µM unless noted
[1] = system: DU-145 prostate
[2] = system: K-562 leukemia
[3] = system: MALME-3M melanoma
[4] = system: MDA-MB-231 breast
[5] = system: RXF 393 renal
[6] = system: SF-268 CNS
[7] = system: SF-295 CNS
[8] = system: SF-539 CNS
[9] = system: UACC-257 melanoma
[10] = system: M14 melanoma

Measured: growth

CN(C)Cc1ccc(O)c(C(=O)O)c1
inactive: [1] 114% | [2] 107% | [3] 116% | [4] 121% | [5] 122% | [6] 104% | [7] 123% | [8] 100% | [9] 109% | [10] 113%

O=C1/C(=C/c2cn(-c3ccccc3)nc2-c2ccccc2)SC(=S)N1C1CCCCC1
inactive: [1] 106% | [2] 101% | [3] 92.3% | [4] 89.8% | [5] 106% | [6] 102% | [7] 104% | [8] 99.4% | [9] 102% | [10] 99.1%

COc1ccc2cc1Oc1ccc(cc1)C[C@H]1c3c(cc4c(c3Oc3cc5c(cc3OC)CCN(C)[C@@H]5C2)OCO4)CCN1C
active: [2] -2.72% | [3] -46.1% | [4] -5.97% | [5] -18.7% | [8] -55.7% | [9] -78.4% | [10] -86.2%
inactive: [1] 59.6% | [6] 36.4% | [7] 58.1%

Cc1cc(=O)n(C(=O)Nc2ccccc2Cl)c2cc(O)ccc12
inactive: [1] 108% | [2] 109% | [3] 93% | [4] 101% | [5] 109% | [6] 95.8% | [7] 101% | [8] 97.8% | [9] 96.5% | [10] 96.4%

Nc1n[nH]c2cccc(C#Cc3cccc(NC(=O)c4cc(F)cc(C(F)(F)F)c4)c3)c12
active: [2] 9.27%
inactive: [1] 97.9% | [3] 53% | [4] 48.1% | [5] 62.8% | [6] 73.6% | [7] 81.3% | [8] 44% | [9] 88.5% | [10] 41.9%

C#CCOc1cccc(Nc2ncnc3ccc(NC(=O)C=C)cc23)c1
active: [5] 2.49%
inactive: [1] 24.1% | [2] 46% | [3] 60.8% | [4] 54% | [6] 40.2% | [7] 66.2% | [8] 32.1% | [9] 54.9% | [10] 51.4%

Fc1cc2c(cc1Cl)N(c1ncnc3ccc(-c4ccc5n[nH]nc5c4)cc13)CC2
inactive: [1] 67.1% | [2] 88.2% | [3] 88.8% | [4] 72.8% | [5] 78.7% | [6] 69.5% | [7] 91.7% | [8] 78.9% | [9] 96% | [10] 94.8%

CCN1CCN(C(=O)[C@]23CCC(C)(C)C[C@@H]2C2=CC[C@@H]4[C@@]5(C)CCC(=O)C(C)(C)[C@@H]5CC[C@@]4(C)[C@]2(C)CC3)CC1
inactive: [1] 76.6% | [2] 21.1% | [3] 40.5% | [4] 56.5% | [5] 61% | [6] 41.5% | [7] 76.3% | [8] 48.9% | [9] 32.8% | [10] 57.1%

Cc1ccc(C[P+](c2ccccc2)(c2ccccc2)c2ccccc2)cc1
active: [1] 7.44% | [2] 2.1% | [7] 2.31% | [9] 3.36% | [10] 5.62%
inactive: [3] 10.1% | [4] 18.7% | [5] 16.6% | [6] 15.5% | [8] 16.3%

O=C(c1ccccc1)c1ccc(C2CCCCC2)cc1
inactive: [1] 106% | [2] 103% | [3] 87.4% | [4] 102% | [5] 100% | [6] 100% | [7] 94.3% | [8] 102% | [9] 105% | [10] 96.8%

CCN(CC)CC(O)COc1c(Br)c(Br)c(Br)c2c1OC(C)(C)C2 (stereo not given)
inactive: [1] 117% | [2] 23.9% | [4] 44.7% | [5] 99.4% | [6] 83% | [8] 108% | [9] 140% | [10] 41.3%
active: [3] -30.1% | [7] 1.69%

C=C(C)[C@@H]1CCC[C@]2(COS(=O)(=O)c3ccc(C)cc3)CC[C@]3(C)[C@@H](CC[C@@H]4[C@@]5(C)CCCNC(C)(C)[C@@H]5CC[C@]43C)[C@@H]12
inactive: [6] 48.2% | [8] 71.9% | [9] 58.5%
active: [1] 0.903% | [2] -33.4% | [3] 4.1% | [4] -10.3% | [5] -79.9% | [7] -11.5% | [10] -20.6%

CN(/C(N)=N/N=C/c1c2ccccc2cc2ccccc12)C1CCCCC1
inactive: [1] 57.6% | [2] 12.9% | [3] 39.8% | [4] 59.9% | [5] 48.1% | [6] 72.4% | [7] 45.7% | [8] 73.9% | [9] 64.3% | [10] 37.7%

COc1ccc(/C=C/C(=O)c2ccc(Nc3ccnc4cc(Cl)ccc34)cc2)cc1
inactive: [1] 103% | [2] 45% | [3] 142% | [4] 80.7% | [5] 13.5% | [6] 100% | [7] 77.4% | [8] 86.8% | [9] 102% | [10] 87.8%

O=C(Nc1ccc(OS(=O)(=O)c2ccc(F)cc2)cc1)C1CCCCCC1
inactive: [1] 90.6% | [2] 55.4% | [3] 99.6% | [4] 82.7% | [5] 105% | [6] 88.2% | [7] 98% | [8] 89.7% | [9] 93.9% | [10] 85.9%

CCNCCNc1cc(-c2ccc(C(F)(F)F)cc2)c(C#N)c2nc3ccccc3n12
active: [1] -95.1% | [2] -50.9% | [3] -78.1% | [4] -79.8% | [5] -93.9% | [6] -75.3% | [7] -72.5% | [8] -88% | [9] -80.2% | [10] -82.5%

O=C(/C=C/c1ccco1)Nc1ncc(Cc2cccc(C(F)(F)F)c2)s1
active: [2] 4.59% | [3] 5.43% | [5] -8.57% | [7] -20.5% | [8] -39.8% | [10] -10.2%
inactive: [1] 10.5% | [4] 25.5% | [6] 33.2% | [9] 25.4%

COCCn1cc(-c2nc(-c3cc4cccnc4[nH]3)cs2)c2cc(OC)ccc21
active: [2] 6.65% | [4] 2.87%
inactive: [1] 40.9% | [3] 73.9% | [5] 23.2% | [6] 44.9% | [7] 14.6% | [8] 30.8% | [9] 30.6% | [10] 37.6%

CSc1oc(C)nc1[P+](c1ccccc1)(c1ccccc1)c1ccccc1
inactive: [1] 57.6% | [2] 31% | [3] 76.1% | [4] 65.4% | [5] 75.9% | [6] 54.8% | [7] 78.3% | [8] 79.6% | [9] 20.5% | [10] 74.9%

Cc1cccc(CNc2c3ccccc3nc3ccccc23)c1
active: [2] 1.88% | [5] -1.71%
inactive: [1] 33.9% | [3] 14.1% | [4] 38.7% | [6] 52% | [7] 25.3% | [8] 11.7% | [9] 36.2% | [10] 22.8%

c1cnc2c(-c3nc4ccc5[nH]ncc5c4c4c3CCCC4)c[nH]c2c1
inactive: [1] 27.7% | [2] 21% | [3] 63.8% | [4] 30.7% | [5] 42.7% | [6] 40.4% | [7] 32.1% | [8] 42.9% | [9] 98.3% | [10] 59%

O=C(Nc1cccc(-c2ccc(N3CCOCC3)nn2)c1)Nc1cccc(C(F)(F)F)c1
inactive: [1] 80.5% | [2] 46.1% | [3] 89.5% | [4] 80.1% | [5] 81.5% | [6] 91.2% | [7] 52% | [8] 89.1% | [9] 69.7% | [10] 63.1%

O=C1/C(=C/c2cccc(F)c2)CN(C(=O)C(Cl)Cl)C/C1=C\c1cccc(F)c1
active: [1] -81.5% | [2] -9.05% | [3] -36.2% | [4] -63.7% | [5] -89.6% | [6] -29.6% | [7] -71.2% | [8] -98.6% | [9] -42.4% | [10] -69.7%

CN1CCc2nc3sc(C(N)=O)c(N)c3c(-c3cccs3)c2C1
active: [5] -32%
inactive: [1] 10.2% | [2] 74.2% | [3] 55% | [4] 44.5% | [6] 16.4% | [7] 21.7% | [8] 10.9% | [9] 57.9% | [10] 15.5%

COc1cc2nc3cc([N+](=O)[O-])ccc3c(NCCNCC(C)O)c2cc1OC (stereo not given)
active: [1] -7.42% | [2] 0.179% | [3] -74.1% | [4] -39.5% | [5] -56% | [6] -15.4% | [8] -21.6% | [9] -56% | [10] -66.1%
inactive: [7] 17.1%

O=C(Nc1ccccc1O)c1ccc(CNC(=O)c2sccc2Nc2ccnc(C(F)(F)F)c2)cc1
active: [3] -2.09%
inactive: [1] 46.7% | [2] 25.1% | [4] 53% | [5] 47.9% | [6] 49.2% | [7] 43.6% | [8] 48.9% | [9] 46.5% | [10] 58.3%

CC1CCN(CCOc2ccc(CNc3ccc4nc(CCC5CCCCC5)[nH]c4c3)cc2)CC1
inactive: [1] 50.9% | [6] 57.4%
active: [2] -0.866% | [3] -85.8% | [4] 0.0918% | [5] 2.71% | [7] -45.9% | [8] -67.9% | [9] -72.3% | [10] -63.1%
